What was measured:
Assay in all cases: log2 ratio of Biotin-Ahx-Ub-VS probe labelling (fragment/DMSO); higher = less target engagement (more negative = stronger competition), active = hit call of the paper (q ≤ 0.05, log2 ratio ≤ -1)
Conditions in all cases: compound concentration: 200 uM; treatment time: 3 h
[1] = molecular target: T1, USP19 (UniProt O94966)
T1 sequence (whole entry): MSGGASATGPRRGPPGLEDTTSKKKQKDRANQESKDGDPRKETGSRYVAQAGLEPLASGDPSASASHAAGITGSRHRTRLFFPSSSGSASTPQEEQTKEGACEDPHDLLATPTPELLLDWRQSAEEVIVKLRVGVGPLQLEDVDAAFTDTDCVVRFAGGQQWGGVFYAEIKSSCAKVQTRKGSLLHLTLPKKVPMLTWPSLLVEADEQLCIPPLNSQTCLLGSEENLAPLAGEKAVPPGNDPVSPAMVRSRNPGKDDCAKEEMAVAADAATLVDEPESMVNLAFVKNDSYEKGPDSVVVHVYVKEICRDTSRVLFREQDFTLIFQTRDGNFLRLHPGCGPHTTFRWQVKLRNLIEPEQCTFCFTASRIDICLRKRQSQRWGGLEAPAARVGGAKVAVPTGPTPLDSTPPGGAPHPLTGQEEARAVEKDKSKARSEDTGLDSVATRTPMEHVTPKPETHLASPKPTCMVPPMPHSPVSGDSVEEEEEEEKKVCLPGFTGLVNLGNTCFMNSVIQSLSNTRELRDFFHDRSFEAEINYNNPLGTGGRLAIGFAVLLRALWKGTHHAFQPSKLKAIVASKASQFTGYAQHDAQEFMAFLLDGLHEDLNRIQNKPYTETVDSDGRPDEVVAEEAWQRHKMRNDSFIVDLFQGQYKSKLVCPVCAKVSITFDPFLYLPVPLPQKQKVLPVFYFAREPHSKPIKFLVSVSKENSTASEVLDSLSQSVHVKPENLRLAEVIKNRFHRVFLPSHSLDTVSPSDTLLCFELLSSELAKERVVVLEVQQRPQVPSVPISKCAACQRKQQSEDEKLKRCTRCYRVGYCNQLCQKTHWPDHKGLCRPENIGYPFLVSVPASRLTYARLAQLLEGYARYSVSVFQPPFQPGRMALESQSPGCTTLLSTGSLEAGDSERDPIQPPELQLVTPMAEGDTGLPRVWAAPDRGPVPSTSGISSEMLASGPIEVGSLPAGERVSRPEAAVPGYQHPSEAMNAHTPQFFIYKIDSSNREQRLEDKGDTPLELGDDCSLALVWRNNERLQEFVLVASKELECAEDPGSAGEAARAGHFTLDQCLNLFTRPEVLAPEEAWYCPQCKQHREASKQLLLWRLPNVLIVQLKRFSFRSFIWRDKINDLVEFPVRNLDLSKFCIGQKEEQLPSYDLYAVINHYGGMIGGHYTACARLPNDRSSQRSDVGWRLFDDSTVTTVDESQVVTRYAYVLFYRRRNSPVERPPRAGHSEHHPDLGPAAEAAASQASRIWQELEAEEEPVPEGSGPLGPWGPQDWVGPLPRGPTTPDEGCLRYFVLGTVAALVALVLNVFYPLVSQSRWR
Outline: (§1)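 Labelling with Biotin-Ahx-Ub-VS (0.5 µM final, 1 h) followed a 3 h triplicate treatment of HEK293T lysate (495 µg per sample, Tris/CHAPS/IGEPAL buffer with protease inhibitors) with fragment at 200 µM or vehicle. Labelled DUBs were NeutrAvidin-enriched, digested with LysC and trypsin, and run by diaPASEF LC-MS/MS. The values, average log2 fragment/vehicle ratios by unpaired t-test, come from global-median-normalised Spectronaut label-free quantities. Proteins with ≥2 unique peptides were used.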

[2] = molecular target: T2, USP22 (UniProt Q9UPT9)
T2 sequence (whole entry): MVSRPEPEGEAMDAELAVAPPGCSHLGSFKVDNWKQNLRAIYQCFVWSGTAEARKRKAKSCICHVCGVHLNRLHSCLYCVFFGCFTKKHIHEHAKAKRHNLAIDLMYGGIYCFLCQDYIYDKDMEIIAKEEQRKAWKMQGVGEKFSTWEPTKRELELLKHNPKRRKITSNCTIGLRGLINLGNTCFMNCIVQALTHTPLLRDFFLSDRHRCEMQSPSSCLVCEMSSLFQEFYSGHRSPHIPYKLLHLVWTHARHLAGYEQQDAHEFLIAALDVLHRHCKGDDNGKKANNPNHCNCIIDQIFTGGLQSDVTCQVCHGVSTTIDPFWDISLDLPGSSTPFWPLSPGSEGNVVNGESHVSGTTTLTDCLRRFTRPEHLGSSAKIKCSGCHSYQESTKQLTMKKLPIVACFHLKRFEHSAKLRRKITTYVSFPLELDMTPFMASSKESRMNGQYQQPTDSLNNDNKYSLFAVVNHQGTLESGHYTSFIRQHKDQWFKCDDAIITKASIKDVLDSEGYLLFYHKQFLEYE
Outline: as §1

[3] = molecular target: USP24 (UniProt Q9UPU5)
Outline: as §1

[4] = molecular target: T3, USP25 (UniProt Q9UHP3)
T3 sequence (whole entry): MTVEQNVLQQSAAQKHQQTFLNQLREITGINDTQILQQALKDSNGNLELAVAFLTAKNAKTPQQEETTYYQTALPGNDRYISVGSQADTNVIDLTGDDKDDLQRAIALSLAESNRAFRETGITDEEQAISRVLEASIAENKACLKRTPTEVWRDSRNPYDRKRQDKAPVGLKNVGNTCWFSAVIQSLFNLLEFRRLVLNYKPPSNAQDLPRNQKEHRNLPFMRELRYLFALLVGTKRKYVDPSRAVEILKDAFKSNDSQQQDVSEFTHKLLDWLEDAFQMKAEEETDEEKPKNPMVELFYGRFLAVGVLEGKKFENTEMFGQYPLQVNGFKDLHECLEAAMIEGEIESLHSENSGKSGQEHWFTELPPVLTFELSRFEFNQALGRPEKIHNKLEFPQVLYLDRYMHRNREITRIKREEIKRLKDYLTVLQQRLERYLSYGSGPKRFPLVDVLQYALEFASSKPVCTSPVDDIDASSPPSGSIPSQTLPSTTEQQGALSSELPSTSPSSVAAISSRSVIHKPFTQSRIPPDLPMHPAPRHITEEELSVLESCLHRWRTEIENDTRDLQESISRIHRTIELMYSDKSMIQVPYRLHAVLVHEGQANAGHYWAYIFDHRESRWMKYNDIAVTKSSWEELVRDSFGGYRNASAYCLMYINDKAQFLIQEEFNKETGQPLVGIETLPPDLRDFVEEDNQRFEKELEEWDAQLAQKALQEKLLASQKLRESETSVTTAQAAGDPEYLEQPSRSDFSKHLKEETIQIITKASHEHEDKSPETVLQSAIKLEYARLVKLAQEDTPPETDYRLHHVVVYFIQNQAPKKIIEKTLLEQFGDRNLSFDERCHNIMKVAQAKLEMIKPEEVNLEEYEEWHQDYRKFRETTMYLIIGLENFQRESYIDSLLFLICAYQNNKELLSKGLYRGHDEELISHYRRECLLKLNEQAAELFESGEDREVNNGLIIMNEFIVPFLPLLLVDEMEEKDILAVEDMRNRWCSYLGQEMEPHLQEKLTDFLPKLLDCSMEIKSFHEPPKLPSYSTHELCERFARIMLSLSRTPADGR
Outline: as §1

[5] = molecular target: T4, USP28 (UniProt Q96RU2)
T4 sequence (whole entry): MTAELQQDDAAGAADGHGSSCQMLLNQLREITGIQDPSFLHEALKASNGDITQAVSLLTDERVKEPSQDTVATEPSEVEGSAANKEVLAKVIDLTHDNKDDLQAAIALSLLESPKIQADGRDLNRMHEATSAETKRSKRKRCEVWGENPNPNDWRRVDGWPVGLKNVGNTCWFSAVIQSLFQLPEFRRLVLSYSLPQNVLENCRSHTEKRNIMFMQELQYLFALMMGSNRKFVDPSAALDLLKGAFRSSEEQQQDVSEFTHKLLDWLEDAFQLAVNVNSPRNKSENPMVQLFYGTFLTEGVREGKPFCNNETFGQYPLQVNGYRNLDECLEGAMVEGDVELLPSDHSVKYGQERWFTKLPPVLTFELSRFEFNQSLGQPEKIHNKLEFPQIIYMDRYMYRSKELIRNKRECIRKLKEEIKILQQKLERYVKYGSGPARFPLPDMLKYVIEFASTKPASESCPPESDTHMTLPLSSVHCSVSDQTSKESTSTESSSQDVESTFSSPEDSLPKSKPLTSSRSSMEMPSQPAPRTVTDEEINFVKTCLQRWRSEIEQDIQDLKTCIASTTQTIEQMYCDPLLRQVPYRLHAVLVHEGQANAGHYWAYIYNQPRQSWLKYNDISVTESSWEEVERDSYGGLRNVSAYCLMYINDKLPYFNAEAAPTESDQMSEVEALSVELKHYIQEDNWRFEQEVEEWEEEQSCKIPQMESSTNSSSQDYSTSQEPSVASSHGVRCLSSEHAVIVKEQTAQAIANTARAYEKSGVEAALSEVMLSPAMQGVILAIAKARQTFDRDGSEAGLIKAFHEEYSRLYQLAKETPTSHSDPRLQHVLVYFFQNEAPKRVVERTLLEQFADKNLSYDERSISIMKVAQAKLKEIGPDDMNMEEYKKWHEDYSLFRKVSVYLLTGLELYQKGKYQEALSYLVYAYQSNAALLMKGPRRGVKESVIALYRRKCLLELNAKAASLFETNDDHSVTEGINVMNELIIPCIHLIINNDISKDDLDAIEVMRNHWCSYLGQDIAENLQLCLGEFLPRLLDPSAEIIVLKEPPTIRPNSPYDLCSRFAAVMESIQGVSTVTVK
Outline: as §1

Measured: log2 ratio of Biotin-Ahx-Ub-VS probe labelling

Chain of USP24 (Q9UPU5 whole entry): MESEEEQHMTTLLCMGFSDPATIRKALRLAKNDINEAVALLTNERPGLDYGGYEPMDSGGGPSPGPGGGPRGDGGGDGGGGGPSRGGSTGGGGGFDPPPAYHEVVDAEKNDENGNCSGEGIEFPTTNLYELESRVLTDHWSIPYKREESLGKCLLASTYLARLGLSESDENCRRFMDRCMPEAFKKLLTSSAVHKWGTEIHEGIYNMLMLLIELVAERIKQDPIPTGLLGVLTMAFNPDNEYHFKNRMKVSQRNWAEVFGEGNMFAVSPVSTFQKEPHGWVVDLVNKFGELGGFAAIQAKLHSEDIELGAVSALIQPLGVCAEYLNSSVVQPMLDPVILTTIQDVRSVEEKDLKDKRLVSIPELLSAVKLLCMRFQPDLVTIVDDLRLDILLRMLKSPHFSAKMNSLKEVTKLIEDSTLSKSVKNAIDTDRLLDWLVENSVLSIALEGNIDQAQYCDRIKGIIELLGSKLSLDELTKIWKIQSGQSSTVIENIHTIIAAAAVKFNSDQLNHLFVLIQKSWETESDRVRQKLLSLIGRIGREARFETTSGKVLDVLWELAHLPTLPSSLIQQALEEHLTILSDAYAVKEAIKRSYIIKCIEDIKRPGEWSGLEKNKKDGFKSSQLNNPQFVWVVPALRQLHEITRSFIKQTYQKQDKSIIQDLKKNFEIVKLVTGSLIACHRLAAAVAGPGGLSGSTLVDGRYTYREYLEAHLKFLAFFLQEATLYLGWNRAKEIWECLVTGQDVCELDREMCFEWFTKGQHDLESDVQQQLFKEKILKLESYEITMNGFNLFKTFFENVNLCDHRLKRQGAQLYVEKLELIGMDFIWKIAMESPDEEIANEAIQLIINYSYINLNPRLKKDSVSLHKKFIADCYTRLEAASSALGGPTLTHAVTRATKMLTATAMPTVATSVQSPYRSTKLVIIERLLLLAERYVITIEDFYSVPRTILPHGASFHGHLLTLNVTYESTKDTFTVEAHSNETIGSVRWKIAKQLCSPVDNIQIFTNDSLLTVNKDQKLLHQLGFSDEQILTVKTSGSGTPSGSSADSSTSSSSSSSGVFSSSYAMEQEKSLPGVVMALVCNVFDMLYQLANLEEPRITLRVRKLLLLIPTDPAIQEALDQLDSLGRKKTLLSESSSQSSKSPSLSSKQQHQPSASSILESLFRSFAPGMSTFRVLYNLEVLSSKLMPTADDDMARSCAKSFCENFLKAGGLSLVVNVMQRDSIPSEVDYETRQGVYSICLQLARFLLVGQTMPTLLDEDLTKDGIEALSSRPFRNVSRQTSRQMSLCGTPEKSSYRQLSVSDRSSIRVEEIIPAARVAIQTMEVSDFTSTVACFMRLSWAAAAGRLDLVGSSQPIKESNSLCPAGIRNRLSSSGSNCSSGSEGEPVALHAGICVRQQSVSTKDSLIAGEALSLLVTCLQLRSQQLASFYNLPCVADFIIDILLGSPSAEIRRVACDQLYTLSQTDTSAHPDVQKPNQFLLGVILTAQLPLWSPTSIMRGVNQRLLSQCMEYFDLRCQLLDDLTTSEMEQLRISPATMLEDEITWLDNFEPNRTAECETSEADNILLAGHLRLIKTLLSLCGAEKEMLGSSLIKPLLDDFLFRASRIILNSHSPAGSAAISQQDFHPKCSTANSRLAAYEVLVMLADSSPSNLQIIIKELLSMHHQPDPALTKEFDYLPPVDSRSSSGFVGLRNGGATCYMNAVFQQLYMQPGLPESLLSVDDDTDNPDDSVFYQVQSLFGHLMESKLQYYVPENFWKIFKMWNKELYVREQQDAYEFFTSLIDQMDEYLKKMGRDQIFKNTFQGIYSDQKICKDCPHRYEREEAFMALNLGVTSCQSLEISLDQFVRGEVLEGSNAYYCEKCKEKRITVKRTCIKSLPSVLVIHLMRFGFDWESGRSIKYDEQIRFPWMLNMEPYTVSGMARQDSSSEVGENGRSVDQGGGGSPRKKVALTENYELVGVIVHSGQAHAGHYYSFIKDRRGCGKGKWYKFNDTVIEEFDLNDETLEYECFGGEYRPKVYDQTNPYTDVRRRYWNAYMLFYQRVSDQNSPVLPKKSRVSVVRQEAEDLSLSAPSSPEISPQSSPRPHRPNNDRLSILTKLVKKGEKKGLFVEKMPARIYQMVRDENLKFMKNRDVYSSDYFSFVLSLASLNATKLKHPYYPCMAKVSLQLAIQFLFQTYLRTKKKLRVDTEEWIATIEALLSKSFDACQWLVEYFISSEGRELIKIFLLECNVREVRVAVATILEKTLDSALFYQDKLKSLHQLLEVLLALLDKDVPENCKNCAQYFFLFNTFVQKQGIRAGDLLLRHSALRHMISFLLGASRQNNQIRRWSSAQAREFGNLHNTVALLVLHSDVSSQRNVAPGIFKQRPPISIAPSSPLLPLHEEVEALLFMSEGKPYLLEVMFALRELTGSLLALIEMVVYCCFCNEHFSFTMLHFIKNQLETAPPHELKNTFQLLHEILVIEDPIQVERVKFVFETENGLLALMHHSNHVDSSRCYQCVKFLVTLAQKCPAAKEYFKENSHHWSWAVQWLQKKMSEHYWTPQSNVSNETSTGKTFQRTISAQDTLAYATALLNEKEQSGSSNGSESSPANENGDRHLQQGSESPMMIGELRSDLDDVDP

CC(NC(=O)CCl)c1cnn(C2CC2)c1 (stereo not given)
inactive: [1] -0.305 | [2] -0.22 | [3] -0.409 | [4] -0.784 | [5] -0.621

Reference: the supplement of paper PMC11732987, “Enantioselective OTUD7B fragment discovery through chemoproteomics screening and high-throughput optimisation” (Communications Chemistry, 2025)
